# According to PubChem BioAssay AID504462 (Sanford-Burnham Center for Chemical Genomics, 2011):
# About 1,700 (0.5%) of roughly 340,000 compounds were called active. No stated cut-off is given here; in the data, active means inhibition above about 40%; inactive means the rest. The list comes from a sample in which actives are over-represented; it also holds similar structures and randomly drawn compounds.
# Biological target: Cysteine protease ATG4B (Homo sapiens) (UniProt Q9Y4P1)
# Test: ATG4B protease inhibitors, primary screen, biochemical, fluorescence, uHTS (AID 504462)
# Conditions: ATG4B cleavage of LC3-PLA2, NBD-HPC fluorescence, 1 h; at 8.33 µM; active compounds read high
# Sequence of Cysteine protease ATG4B (Homo sapiens) (Q9Y4P1 whole entry, looked up): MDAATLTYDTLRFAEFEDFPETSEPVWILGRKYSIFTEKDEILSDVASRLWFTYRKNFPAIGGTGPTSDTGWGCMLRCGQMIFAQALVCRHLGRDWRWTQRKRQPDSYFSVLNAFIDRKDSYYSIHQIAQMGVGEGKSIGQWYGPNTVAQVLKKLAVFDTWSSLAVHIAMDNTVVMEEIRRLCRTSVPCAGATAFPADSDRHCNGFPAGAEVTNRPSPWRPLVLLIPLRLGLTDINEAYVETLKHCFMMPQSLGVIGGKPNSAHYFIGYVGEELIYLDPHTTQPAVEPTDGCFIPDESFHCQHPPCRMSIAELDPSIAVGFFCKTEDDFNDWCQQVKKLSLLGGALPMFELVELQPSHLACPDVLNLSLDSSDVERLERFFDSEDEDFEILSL
row,Structure (SMILES),inhibition
1,O=C(OCc1cc(Cl)ccc1OC(F)F)c1cccnc1,-2.74% (inactive)
2,CCOC(=O)c1ccc(-n2c(CCC(=O)O)ccc2-c2ccccc2)cc1,9.28% (inactive)
3,Cc1c(NC(=S)NCc2ccc(F)cc2)cccc1[N+](=O)[O-],77.1% (active)
4,O=C(Nc1cc(S(=O)(=O)Nc2ccc(Cl)cc2)ccc1O)c1ccc(F)cc1F,13.4% (inactive)
5,Cc1ccc(N(CC(=O)Nc2cc(C)cc(C)c2)S(=O)(=O)c2cccc3nonc23)cc1,12.5% (inactive)
6,CC(C(=O)NCCc1ccc(S(N)(=O)=O)cc1)N1C(=O)CC(C)(C)Sc2ccccc21 (stereo unspecified),1.71% (inactive)
7,Cc1ccccc1CSc1nnc(-c2ccccc2)c(=O)[nH]1,11.3% (inactive)
8,COC(=O)c1c(NC(=O)COC(=O)[C@@H](NS(=O)(=O)c2ccccc2)C(C)C)sc2c1CCC2,71% (active)
9,CCc1ccccc1NC(=S)Nc1cc(OC)c(NC(=O)C(C)C)cc1OC,3.4% (inactive)
10,CS(=O)(=O)Nc1ccc(C(=O)N2CCCC2)cc1,-2.74% (inactive)
11,Cc1cccc(OC(=O)c2sc3ncn(C)c(=O)c3c2C)c1,-3.95% (inactive)
12,O=C(CSc1nc(-c2ccccc2)cs1)Nc1cccc([N+](=O)[O-])c1,41.4% (active)
13,O=C(/C=C/NNC(=O)c1cccc(Br)c1)c1ccccc1,8.45% (inactive)
14,Cc1ccc(/C=C/C(=O)O)cc1S(=O)(=O)N1CCC(Cc2ccccc2)CC1,3.43% (inactive)
15,COc1ccc(/C=C2\N=C3CCCN3C2=O)cc1,0.67% (inactive)
16,CCN(CC)C(=O)c1sc2nc(-c3ccccc3)ccc2c1N,-13.8% (inactive)

row,Structure (SMILES),inhibition
1,O=C(N/N=C/c1coc2ccccc2c1=O)c1cc2ccccc2o1,61.1% (active)
2,COC(=O)[C@@H](NC(=O)NCc1cccc(OC)c1)C(C)C,-0.62% (inactive)
3,CN(C)Cc1ccc(F)cc1Sc1cc(Cl)ccc1Cl,43.6% (active)
4,CCc1ccc(C(CNc2nc(C(F)(F)F)nc3ccccc23)N(C)C)cc1 (stereo unspecified),19.9% (inactive)
5,O=[N+]([O-])/C=C/c1ccc2c(ccn2Cc2ccccc2)c1,5.14% (inactive)
6,CCOC(=O)C1=C(C)N(C[C@@H]2CC[C@@H](Cc3ccc(-c4ccccc4)cc3)O2)C(=O)NC1c1ccc([N+](=O)[O-])cc1 (stereo partly specified),1.26% (inactive)
7,CCCn1c(C)cc(-c2csc(NC(=O)CCc3nc4ccccc4c(=O)[nH]3)n2)c1C,-1.22% (inactive)
8,c1ccc(C2=Nc3cccc4cccc(c34)N2)cc1,56.3% (active)
9,O=C(O)c1ccc(S(=O)(=O)N2CCOCC2)o1,0.56% (inactive)
10,NS(=O)(=O)c1ccc(CCNc2nc(C(F)(F)F)nc3ccccc23)cc1,-2.12% (inactive)
11,Cc1cccc(C)c1OCC(=O)NC(Cc1c[nH]c2ccccc12)C(=O)O (stereo unspecified),2.14% (inactive)
12,Cc1cccc(C)c1N1CCN(S(=O)(=O)N2CCOCC2)CC1,19.1% (inactive)
13,O=C1C[C@@H]2c3c(cccc3CN1Cc1ccccc1)C[C@@H](O)[C@H]2O,0.85% (inactive)
14,CC(Sc1nnc(-c2ccccc2F)n1C1CC1)C(N)=O (stereo unspecified),-8.94% (inactive)
15,Cc1ccc(NNC(=O)C2CCC2)cc1C,-8.25% (inactive)
